Structures can show the parent of a compound that is named as a salt. ± gives the standard deviation of the averaged measurements. The full ranking holds about 1,300 compounds; the median of “normalised cell viability” is about 1, and the lowest 2% start at about 0.14. The full list was thinned out, with the lowest values kept by preference.
Test system: V-C8 (BRCA2-deficient hamster cells)
Experiment: normalised cell viability (fraction of plate median); higher = more viable cells (less toxic)
Settings: 5 µM
How it was run: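 BRCA2-deficient hamster V-C8 cells and BRCA2-restored V-C8 cells were plated in 96-well plates, and library drugs were added 24 h later at 5 μM in 100 μl medium. Exposure lasted 3 days in screen 1 and 6 days in screen 2, next to solvent-only wells. Viability was then read by resazurin assay, median-plate normalised and averaged across triplicate wells.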

Nc1cc(-c2ccncc2)c[nH]c1=O [Amrinone]
normalised cell viability (treatment time: 3 days): 0.938 ± 0.029
normalised cell viability (treatment time: 6 days): 0.951 ± 0.018

O=C(CCCCCCC(=O)Nc1ccccc1)NO [Vorinostat]
normalised cell viability (treatment time: 3 days): 0.14 ± 0.012
normalised cell viability (treatment time: 6 days): 0.168 ± 0.012

N#CC(c1ccc(Cl)cc1)c1c(Cl)cc(-n2ncc(=O)[nH]c2=O)cc1Cl (centres undefined) [Diclazuril]
normalised cell viability (treatment time: 3 days): 0.905 ± 0.068
normalised cell viability (treatment time: 6 days): 0.875 ± 0.068

Cc1c(C)c2c(c(C)c1O)CCC(C)(COc1ccc(CC3SC(=O)NC3=O)cc1)O2 (centres undefined) [Troglitazone]
normalised cell viability (treatment time: 3 days): 0.68 ± 0.04
normalised cell viability (treatment time: 6 days): 0.588 ± 0.04

COc1cc2c(cc1OC)C(=O)C(CC1CCN(Cc3ccccc3)CC1)C2 (centres undefined) [Donepezil hydrochloride]
normalised cell viability (treatment time: 3 days): 0.957 ± 0.087
normalised cell viability (treatment time: 6 days): 0.983 ± 0.011

O=C(Nc1ccc([N+](=O)[O-])cc1Cl)c1cc(Cl)ccc1O [Niclosamide]
normalised cell viability (treatment time: 3 days): 0.124 ± 0.0032
normalised cell viability (treatment time: 6 days): 0.0967 ± 0.0062

COC(=O)Nc1nc2cc(C(=O)c3ccc(F)cc3)ccc2[nH]1 [Flubendazol]
normalised cell viability (treatment time: 3 days): 0.148 ± 0.019
normalised cell viability (treatment time: 6 days): 0.16 ± 0.0047

CCOC(=O)Nc1ccc2c(c1)N(C(=O)CCN1CCOCC1)c1ccccc1S2 [Moricizine hydrochloride]
normalised cell viability (treatment time: 3 days): 1.1 ± 0.13
normalised cell viability (treatment time: 6 days): 1.13 ± 0.083

c1ccc(-c2ccc(C(c3ccccc3)n3ccnc3)cc2)cc1 (centres undefined) [Bifonazole]
normalised cell viability (treatment time: 3 days): 0.878 ± 0.032
normalised cell viability (treatment time: 6 days): 0.74 ± 0.06

NS(=O)(=O)Cc1noc2ccccc12 [Zonisamide]
normalised cell viability (treatment time: 3 days): 1.01 ± 0.036
normalised cell viability (treatment time: 6 days): 1.03 ± 0.065

NC[C@@H]1O[C@@H](O[C@H]2[C@H](O)[C@@H](O[C@H]3O[C@H](CO)[C@@H](O)[C@H](N)[C@H]3O)[C@H](N)C[C@@H]2N)[C@@H](O)[C@H](O)[C@H]1O [Kanamycin A sulfate]
normalised cell viability (treatment time: 3 days): 0.965 ± 0.052
normalised cell viability (treatment time: 6 days): 1.04 ± 0.02

O=C1C=CC(=O)c2c1ccc1c2ccc2ccccc21 [Chrysene-1,4-quinone]
normalised cell viability (treatment time: 3 days): 1.02 ± 0.061
normalised cell viability (treatment time: 6 days): 1.06 ± 0.12

CC(C)(C)NC[C@H](O)COc1nsnc1N1CCOCC1 [Timolol maleate salt]
normalised cell viability (treatment time: 3 days): 1.01 ± 0.022
normalised cell viability (treatment time: 6 days): 1.07 ± 0.065

Clc1ccc(C(Cn2ccnc2)OCc2c(Cl)cccc2Cl)c(Cl)c1 (stereo not drawn) [Isoconazole]
normalised cell viability (treatment time: 3 days): 1.12 ± 0.04
normalised cell viability (treatment time: 6 days): 1.09 ± 0.045

CC1(C)S[C@@H]2[C@H](NC(=O)[C@H](NC(=O)N3CCNC3=O)c3ccccc3)C(=O)N2[C@H]1C(=O)O [Azlocillin sodium salt]
normalised cell viability (treatment time: 3 days): 1.01 ± 0.015
normalised cell viability (treatment time: 6 days): 0.988 ± 0.092

CNC(=C[N+](=O)[O-])NCCSCc1ccc(CN(C)C)o1 [Ranitidine hydrochloride]
normalised cell viability (treatment time: 3 days): 1.02 ± 0.13
normalised cell viability (treatment time: 6 days): 1.08 ± 0.045

Cc1ccc2c(c1)c1c3n2CCNC3CCC1 (centres undefined) [Pirlindole mesylate]
normalised cell viability (treatment time: 3 days): 0.904 ± 0.084
normalised cell viability (treatment time: 6 days): 0.9725 ± 0.0077

CCN(CC)CCCC(C)Nc1ccnc2cc(Cl)ccc12 (stereo not drawn) [Chloroquine diphosphate]
normalised cell viability (treatment time: 3 days): 0.756 ± 0.026
normalised cell viability (treatment time: 6 days): 0.76 ± 0.0079

COc1cccc(N(C)C(=S)Oc2ccc3c(c2)CCCC3)n1 [Liranaftate]
normalised cell viability (treatment time: 3 days): 0.805 ± 0.038
normalised cell viability (treatment time: 6 days): 0.74 ± 0.046

O=C(CCCCC(=O)Nc1c(I)cc(I)c(C(=O)O)c1I)Nc1c(I)cc(I)c(C(=O)O)c1I [Iodipamide]
normalised cell viability (treatment time: 3 days): 1.03 ± 0.06
normalised cell viability (treatment time: 6 days): 0.972 ± 0.029

CC(C)(C(=O)O)c1ccc(C(O)CCCN2CCC(C(O)(c3ccccc3)c3ccccc3)CC2)cc1 (centres undefined) [Fexofenadine HCl]
normalised cell viability (treatment time: 3 days): 1.09 ± 0.02
normalised cell viability (treatment time: 6 days): 1.04 ± 0.046

CCCNC(C)C(=O)Nc1c(C)csc1C(=O)OC (centres undefined) [Articaine hydrochloride]
normalised cell viability (treatment time: 3 days): 1.03 ± 0.024
normalised cell viability (treatment time: 6 days): 1.06 ± 0.084

Nc1nc(=O)c2c([nH]1)NC[C@@H](CNc1ccc(C(=O)N[C@@H](CCC(=O)O)C(=O)O)cc1)N2C=O [Folinic acid calcium salt]
normalised cell viability (treatment time: 3 days): 1.05 ± 0.036
normalised cell viability (treatment time: 6 days): 1.11 ± 0.06

COC(=O)N/N=C/c1c[n+]([O-])c2ccccc2[n+]1[O-] [Carbadox]
normalised cell viability (treatment time: 3 days): 0.69 ± 0.18
normalised cell viability (treatment time: 6 days): 0.549 ± 0.029

CC(=O)O[C@]1(C(C)=O)CC[C@H]2[C@@H]3C=C(Cl)C4=CC(=O)CC[C@]4(C)[C@H]3CC[C@@]21C [Chlormadinone acetate]
normalised cell viability (treatment time: 3 days): 0.998 ± 0.06
normalised cell viability (treatment time: 6 days): 0.983 ± 0.043

OC[C@H]1O[C@@H](Oc2ccc(O)cc2)[C@H](O)[C@@H](O)[C@@H]1O [Arbutin]
normalised cell viability (treatment time: 3 days): 1.05 ± 0.026
normalised cell viability (treatment time: 6 days): 1.03 ± 0.058

CN(C/C=C/c1ccccc1)Cc1cccc2ccccc12 [Naftifine hydrochloride]
normalised cell viability (treatment time: 3 days): 0.199 ± 0.019
normalised cell viability (treatment time: 6 days): 0.219 ± 0.0077

CN(C)CCOC(c1ccccc1)c1ccccc1.Cn1c(=O)c2[nH]c(Cl)nc2n(C)c1=O [Dimenhydrinate]
normalised cell viability (treatment time: 3 days): 1.08 ± 0.086
normalised cell viability (treatment time: 6 days): 1.04 ± 0.024

COc1c(O[C@@H]2O[C@H](CO)[C@@H](O)[C@H](O)[C@H]2O)cc2c(c1OC)-c1ccc(SC)c(=O)cc1[C@@H](NC(C)=O)CC2 [Thiocolchicoside]
normalised cell viability (treatment time: 3 days): 1.22 ± 0.36
normalised cell viability (treatment time: 6 days): 0.97 ± 0.017

CN(CCCCCCCCCCN(C)C(=O)Oc1cccc([N+](C)(C)C)c1)C(=O)Oc1cccc([N+](C)(C)C)c1 [Demecarium bromide]
normalised cell viability (treatment time: 3 days): 0.828 ± 0.022
normalised cell viability (treatment time: 6 days): 0.812 ± 0.013

CC(=O)N1CCN(c2ccc(OCC3COC(Cn4ccnc4)(c4ccc(Cl)cc4Cl)O3)cc2)CC1 (centres undefined) [Ketoconazole]
normalised cell viability (treatment time: 3 days): 0.8 ± 0.022
normalised cell viability (treatment time: 6 days): 0.898 ± 0.028

CC(C)(C)c1ccc(C(O)CCCN2CCC(C(O)(c3ccccc3)c3ccccc3)CC2)cc1 (centres undefined) [Terfenadine]
normalised cell viability (treatment time: 3 days): 0.13 ± 0.0051
normalised cell viability (treatment time: 6 days): 0.1 ± 0.0041

CC(=O)OCC(=O)[C@@]1(OC(C)=O)[C@@H](C)C[C@H]2[C@@H]3C[C@H](F)C4=CC(=O)C=C[C@]4(C)[C@@]3(F)[C@@H](O)C[C@@]21C [Diflorasone Diacetate]
normalised cell viability (treatment time: 3 days): 1.18 ± 0.074
normalised cell viability (treatment time: 6 days): 1.02 ± 0.051

OCC(O)CN1CCN(c2ccccc2)CC1 (racemic) [Dropropizine (R,S)]
normalised cell viability (treatment time: 3 days): 0.964 ± 0.051
normalised cell viability (treatment time: 6 days): 1.01 ± 0.057

CC[C@]12CCCN3CCc4c(n(c5ccccc45)C(=O)C1)[C@@H]32 [Eburnamonine (-)]
normalised cell viability (treatment time: 3 days): 0.362 ± 0.016
normalised cell viability (treatment time: 6 days): 0.643 ± 0.11

O=C1CN2Cc3c(ccc(Cl)c3Cl)N=C2N1 [Anagrelide]
normalised cell viability (treatment time: 3 days): 1.01 ± 0.077
normalised cell viability (treatment time: 6 days): 1.03 ± 0.054

Clc1cnccn1 [2-Chloropyrazine]
normalised cell viability (treatment time: 3 days): 1.03 ± 0.019
normalised cell viability (treatment time: 6 days): 1.02 ± 0.016

OC(CCCN1CCCCC1)(c1ccccc1)c1ccccc1 [Diphenidol hydrochloride]
normalised cell viability (treatment time: 3 days): 1.06 ± 0.037
normalised cell viability (treatment time: 6 days): 1.05 ± 0.031

CCN(CC)C(=O)Nc1ccc(OCC(O)CNC(C)(C)C)c(C(C)=O)c1 (centres undefined) [Celiprolol HCl]
normalised cell viability (treatment time: 3 days): 1.13 ± 0.12
normalised cell viability (treatment time: 6 days): 0.988 ± 0.031

CC(CN(C)C)C(C)(O)Cc1ccc(Cl)cc1 (centres undefined) [Clobutinol hydrochloride]
normalised cell viability (treatment time: 3 days): 1.05 ± 0.13
normalised cell viability (treatment time: 6 days): 1.11 ± 0.064

Clc1ccc(CCC(Cn2ccnc2)Sc2c(Cl)cccc2Cl)cc1 (stereo not drawn) [Butoconazole nitrate]
normalised cell viability (treatment time: 3 days): 0.839 ± 0.015
normalised cell viability (treatment time: 6 days): 0.801 ± 0.028

Cc1oncc1C(=O)Nc1ccc(C(F)(F)F)cc1 [Leflunomide]
normalised cell viability (treatment time: 3 days): 0.904 ± 0.065
normalised cell viability (treatment time: 6 days): 0.959 ± 0.043

Clc1ccc(COC(Cn2ccnc2)c2ccc(Cl)cc2Cl)cc1 (centres undefined) [Econazole nitrate]
normalised cell viability (treatment time: 3 days): 0.938 ± 0.028
normalised cell viability (treatment time: 6 days): 0.98 ± 0.023

COCC1=C(C(=O)OC(C)OC(=O)OC(C)C)N2C(=O)[C@@H](NC(=O)/C(=N\OC)c3csc(N)n3)[C@H]2SC1 (some centres undefined) [Cefpodoxime proxetil]
normalised cell viability (treatment time: 3 days): 1.18 ± 0.025
normalised cell viability (treatment time: 6 days): 1.06 ± 0.086

CCCCNc1c(C(=O)OCC)c(C)nc2c1cnn2CC [Tracazolate hydrochloride]
normalised cell viability (treatment time: 3 days): 0.947 ± 0.034
normalised cell viability (treatment time: 6 days): 1.03 ± 0.013

COC(=O)Nc1nc2cc(Sc3ccccc3)ccc2[nH]1 [Fenbendazole]
normalised cell viability (treatment time: 3 days): 0.187 ± 0.0098
normalised cell viability (treatment time: 6 days): 0.181 ± 0.013

Nc1c2c(nc3ccccc13)CCCC2 [Tacrine hydrochloride]
normalised cell viability (treatment time: 3 days): 0.984 ± 0.031
normalised cell viability (treatment time: 6 days): 1.1 ± 0.049

CC1(C)S[C@@H]2[C@H](NC(=O)[C@H](N)c3ccccc3)C(=O)N2[C@H]1C(=O)OC1OC(=O)c2ccccc21 (some centres undefined) [Talampicillin hydrochloride]
normalised cell viability (treatment time: 3 days): 1.09 ± 0.082
normalised cell viability (treatment time: 6 days): 1.02 ± 0.085

COC(=O)Nc1nc2ccc(SC(C)C)cc2[nH]1 [Methiazole]
normalised cell viability (treatment time: 3 days): 0.214 ± 0.0082
normalised cell viability (treatment time: 6 days): 0.221 ± 0.025

COC(=O)Nc1nc2cc(C(=O)c3cccs3)ccc2[nH]1 [Nocodazole]
normalised cell viability (treatment time: 3 days): 0.147 ± 0.0062
normalised cell viability (treatment time: 6 days): 0.128 ± 0.004

Cc1cc(NC(=O)C2=C(O)c3ccccc3S(=O)(=O)N2C)no1 [Isoxicam]
normalised cell viability (treatment time: 3 days): 1.04 ± 0.06
normalised cell viability (treatment time: 6 days): 1.06 ± 0.042

CO[C@H]1/C=C/O[C@@]2(C)Oc3c(C)c(O)c4c(O)c(c5c(nc6cc(C)ccn65)c4c3C2=O)NC(=O)/C(C)=C\C=C\[C@H](C)[C@H](O)[C@@H](C)[C@@H](O)[C@@H](C)[C@H](OC(C)=O)[C@@H]1C [Rifaximin]
normalised cell viability (treatment time: 3 days): 0.964 ± 0.023
normalised cell viability (treatment time: 6 days): 0.928 ± 0.017

CCN(CC)CCOC(=O)C(c1ccccc1)c1ccccc1 [Adiphenine hydrochloride]
normalised cell viability (treatment time: 3 days): 0.976 ± 0.021
normalised cell viability (treatment time: 6 days): 1.02 ± 0.039

CC(C)(C)NC[C@H](O)c1ccc(O)c(CO)c1 [Levalbuterol hydrochloride]
normalised cell viability (treatment time: 3 days): 1.03 ± 0.049
normalised cell viability (treatment time: 6 days): 0.99 ± 0.13

C=CC[N@@+]12CC[C@@]34c5ccccc5N5/C=C6/[C@H]7C[C@H]8[C@@]9(CC[N@@+]8(CC=C)C/C7=C/CO)c7ccccc7N(/C=C(/[C@@H](C[C@@H]31)/C(=C\CO)C2)[C@H]54)[C@@H]69 [Alcuronium chloride]
normalised cell viability (treatment time: 3 days): 0.939 ± 0.13
normalised cell viability (treatment time: 6 days): 1.03 ± 0.079

C[C@H]1NC(=O)NC1=O [Methylhydantoin-5-(D)]
normalised cell viability (treatment time: 3 days): 0.968 ± 0.032
normalised cell viability (treatment time: 6 days): 0.954 ± 0.077

Cc1nccn1CC1CCc2c(c3ccccc3n2C)C1=O (centres undefined) [Ondansetron Hydrochloride]
normalised cell viability (treatment time: 3 days): 1.07 ± 0.04
normalised cell viability (treatment time: 6 days): 1.1 ± 0.082
